This passage reports growth results from PubChem BioAssay (NCI).

Molecules are shown by their SMILES. About 83,000 compounds went through this panel and 20% of them were active in at least one assay; those are over-represented in the sample as a whole.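 Cell lines were cultured in 96-well plates, exposed to a single compound concentration, and assessed for percent growth 48 hours later.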 A number with no mark means an inactive call. Calls of active or inactive are those of the source. Rule for the calls: active = growth percent below 10; inactive = the rest.

In this test the test system is HS 578T breast. As to the kind of experiment: NCI-60 one-dose screen, 48 h (100 = growth as untreated, 0 = no growth, -100 = all killed). The conditions noted are these: 10 µM unless noted.
As to `O=[As](O)(O)c1ccccc1[As](=O)(O)O`, the growth was 114%.
The same measure for `Clc1ccc(COC(Cn2ccnc2)c2ccc(Cl)cc2Cl)cc1` (centres undefined): 69.2%.
The same measure for `CC[C@H](C)[C@H](NC(=O)C12C3C4C1C1C2C3C41NC(C)=O)C(=O)N(C)[C@H](C[C@@H](OC(C)=O)c1nc(C(=O)N[C@@H](Cc2ccccc2)C[C@H](C)C(=O)OC)cs1)C(C)C` (some centres undefined): 18.6%; for `COc1ccc(C(=O)c2sc3nc4c(cc3c2N)N2CCC4CC2)cc1OC`: 100%.
Consider `CCC(CC)CC1(C)CC2(C)CCOC2OO1` (centres undefined), for which the growth was 92.6%.
Regarding `ClCCN(CCCl)c1ccc(/C=N\N=C\c2ccc(N(CCCl)CCCl)cc2)cc1`, the growth was 78.2%.
Under `CCOC(=O)C(Cc1ccc(N(CCCl)CCCl)cc1)NC(=O)C(CC(C)C)NC(C)=O` (centres undefined) stands 108%; under `CNCc1cccnc1`, 107%; under `CCN(CCO)C(Cc1ccccc1)c1ccccc1` (centres undefined), 105%.
Regarding `C=CCc1cc2c(cc1OCC)OCO2`, the growth is 93.2%.
Under `N#Cc1c(Br)n(C2OC(CO)C(O)C2O)c2ncnc(N)c12` (centres undefined) stands 39.5%; under `NC(=S)c1cn(C2OC(CO)C(O)C2O)c2ncnc(N)c12` (centres undefined), -25.4% (active).
The same measure for `O=P(N1CC1)(N1CC1)N1CCc2ccccc21`: 106%; for `Oc1ccc2c3c1OC1[C@@H](O)CC[C@@]4(O)[C@@H](C2)N(CC2CCC2)CC[C@]314` (some centres undefined): 105%.
Under `ClCCN(CCCl)c1ccc(OCc2ccccc2)cc1` stands 96.6%; under `N#CC1(C#N)C(c2ccc(N(CCCl)CCCl)cc2)OC23CCCCC2C1(C#N)C(=N)O3` (centres undefined), 101%; under `COC(=O)[C@@H](C)C[C@H](Cc1ccccc1)NC(=O)c1nc([C@@H](C[C@H](C(C)C)N(C)C(=O)[C@@H](NC(=O)[C@H]2CC(=O)CCN2C)C(C)C)OC(C)=O)sc1C(C)C`, 9.66% (active).
Turning to `Nc1ccc2c(c1)oc1ccccc12`, the growth is 104%.
The same measure for `CNC(=O)Oc1ccc(C(C)(C)C)cc1OC(=O)NC`: 106%; for `COc1cc2c(cc1OCCCCn1c(-c3cccs3)nc3ccccc31)N=C[C@@H]1CCCN1C2=O`: -5.13% (active).
The same measure for `CC[C@H](C)[C@H](NC(=O)C12C3C4C1C1C2C3C41NC)C(=O)N(C)[C@H](C[C@@H](OC(C)=O)c1nc(C(=O)N[C@@H](Cc2ccccc2)C[C@H](C)C(=O)OC)cs1)C(C)C` (some centres undefined): 13%; for `COc1ccc(N(CC(=O)NCCC[Te]c2ccccc2)C(=O)CCSC2=C(C)C(=O)c3ccccc3C2=O)cc1`: -10.3% (active); for `NC(=Nc1ccccc1)N[N+](=O)[O-]`: 97.5%.
Under `C[S+]1C=Cc2ccccc2C1c1ccc(Cl)cc1` (centres undefined) stands 77.7%; under `CC(C)[C@]12O[C@H]1[C@@H]1O[C@]13[C@]1(O[C@H]1C[C@H]1c4c(C(=O)c5ccccc5)oc(OC(=O)c5ccccc5)c4CC[C@@]13C)[C@@H]2O`, -30.6% (active).
For `O=C1C=C2C(=CCOC2O)O1` (centres undefined), the growth was 50%.
As for `Clc1ccc(N2COOC3(OOC2)C2CC4CC(C2)CC3C4)cc1`, the growth is 75.9%.
Regarding `Nc1ccc2c(c1)Cc1cc(Br)ccc1-2`, the growth was 111%.
The same measure for `CN1CC(CNC(=O)OCc2ccccc2)CC2c3cccc4c3c(cn4C)CC21` (centres undefined): 49.4%; for `NC(=O)c1c(Br)n(C2OC(CO)C(O)C2O)c2ncnc(N)c12` (centres undefined): -8.41% (active); for `Cc1cc(N(CCCl)CCCl)ccc1/C=N\NC(=O)c1ccncc1`: 109%.
The same measure for `COC(=O)CCC1=C(C)c2cc3[n-]c(cc4nc(cc5[n-]c(cc1n2)c(CCC(=O)OC)c5C)C=C4C)cc3C.[Cd+2]`: 39.8%; for `CCCC(C)C1(CC)C(=O)NC(=O)N(C)C1=O` (centres undefined): 99.4%.
The same measure for `CC(=O)c1ccc(C(=O)NCC2CCC3(CC2)OOC2(CCCCC2)OO3)cc1`: 102%.
